# Measured values as given in publication PMC5540273 (PLoS ONE, 2017).
# Test system: FGR
# Settings: concentration: 1 μM, replicates: in singlicate; n = 1
# 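Note: KINOMEscan kinase panel screen.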
row,SMILES,%Inh
1,Oc1cc(Nc2ccnc3cc(I)ccc23)ccc1F [GW552771],84%
2,Nc1ncc(-c2ccc3nccc(-c4ccncc4)c3c2)cc1S(=O)(=O)N1CCOCC1 [GSK1627798],24%
3,Cl.Cl.NCC(C(=O)Nc1cc(Br)c(-c2ccnc3[nH]ccc23)s1)c1ccccc1 (stereo not shown) [GSK1269851],55%
4,COc1ccc(Nc2nccc(N3CCC(NC(=O)Nc4cccc(OC)c4)C3)n2)cc1 (stereo not shown) [GSK1379742],17%
5,Cc1cccc(NC(=O)Nc2ccc(Oc3ncnc4ccn(C)c34)cc2)c1,0%
6,O=C(Nc1ccccc1F)NC1CCN(c2ccnc(Nc3ccc(F)cc3)n2)CC1 [GSK1379800],18%
7,COc1cccc(C2=C(Nc3ccc(Cl)c(C(=O)O)c3)C(=O)NC2=O)c1 [SB-390769],24%
8,O=c1[nH]cc(-c2ccc(N3CCOCC3)cc2)c2sc(-c3cn[nH]c3)cc12 [GSK2276055],0%
9,COc1ccc(Nc2nccc(NCCNC(=O)c3cc4ccccc4s3)n2)cc1 [GSK1379896],1%
10,O=C(Nc1cccc(-c2nn3ccccc3c2-c2ccnc(Nc3cccc(C(F)(F)F)c3)n2)c1)c1c(F)cccc1F [GSK292658],92.5%
11,COc1cccc(-c2ccc3c(NC(=O)C4CC4)n[nH]c3n2)c1 [SB-710903],26%
12,Cc1cccc(Nc2nc(N[C@H]3CCNC3)ncc2C(N)=O)c1.Cl [GSK2197149],82%
13,Fc1ccc(-c2ncn(C3CCNCC3)c2-c2ccnc(Oc3ccc(-c4ccccc4)cc3)n2)cc1 [SB-245391],17%
14,O=C(NC1CCN(c2ccnc(Nc3ccc(F)cc3)n2)C1)c1cc2ccccc2s1 (stereo not shown) [GSK1379716],25%
15,COc1cccc(C(=O)Nc2cccc(Oc3ccc4nc(NC(=O)C5CC5)cn4n3)c2)c1,98%
16,Cl.NC(=O)c1cccc(Nc2nccc(Nc3ccc(Oc4c(Cl)cccc4Cl)c(Cl)c3)n2)c1 [GW659009],31%
17,O=C(Nc1n[nH]c2cc(-c3ccoc3)ccc12)C1CC1 [SB-738481],22%
18,Cl.c1ccc(-c2ccc3c(Nc4ccc5[nH]ccc5c4)ccnc3c2)nc1 [GW440138],53%
19,COc1ccc(-c2coc3ccc(-c4nnc(SCc5ccc(OC)c(C(F)(F)F)c5)o4)cc23)cc1,0%
20,COc1cc2c(cc1OCCN1CCNCC1)ncc1c3ccc(C#N)cc3[nH]c21,2%
21,CN(c1ccc(NC(=O)Nc2cc(C(F)(F)F)ccc2F)cc1)c1ccnc(Nc2ccc(S(N)(=O)=O)cc2)n1 [GW809893],94.7%
22,Cn1cc(-c2ccc3c(c2)CCN3C(=O)Cc2cccc(F)c2)c2c(N)ncnc21 [GSK2603358],46%
23,CN(C)Cc1ccc(-c2ccc3c(Nc4ccc(Oc5ccccn5)cc4)ccnc3c2)o1 [GW567148],81%
24,c1ccc(-c2n[nH]cc2Nc2ccnc3ccccc23)nc1 [GW694077],10%
25,COc1ccc(CNC(=O)NC2CCN(c3ccnc(Nc4ccc(F)cc4)n3)CC2)cc1 [GSK1379788],19%
26,COc1cc(Nc2nccc(-c3c(-c4cccc(NC(=O)c5c(F)cccc5F)c4)nn4ncccc34)n2)cc(OC)c1OC [GSK327238],99.1%
27,CCCCc1nn2ncccc2c1-c1ccnc(Nc2ccc(N3CCN(C)CC3)cc2)n1 [GW684941],91.9%
28,CC(C)c1nc(-c2cccc(NS(=O)(=O)c3c(F)cccc3F)c2F)c(-c2ccnc(Nc3ccc(N4CCOCC4)nc3)n2)s1 [GSK2008607],98.7%
29,NCCCC(NC(=O)c1cc(Br)c(-c2ccnc3[nH]ccc23)s1)c1ccccc1.O=C(O)C(F)(F)F.O=C(O)C(F)(F)F (stereo not shown) [GSK1287544],24%
30,CN(C)S(=O)(=O)c1cc(-c2ccc3nccc(-c4cccc(S(N)(=O)=O)c4)c3c2)cnc1N [GSK1669921],22%

# Test system: FLT1
# Settings: concentration: 1 μM, replicates: in singlicate; n = 1
row,SMILES,%Inh
1,Nc1ncc(-c2cccnc2)c2scc(-c3ccc4c(c3)CCN4C(=O)Cc3ccccc3)c12 [GSK683281],47%
2,c1ccc(Oc2ccc(Nc3ccnc4cc(-c5ccc(CNCCN6CCOCC6)o5)ccc34)cc2)nc1 [GW567145],3%
3,Cl.Cl.NCC(NCc1ccc(-c2ccnc3[nH]ccc23)s1)c1ccccc1 (stereo not shown) [GSK1321565],18%
4,CCn1c(-c2nonc2N)nc2c(C#CC(C)(C)O)nc(OC[C@H](N)c3ccccc3)cc21 [GSK943949],1%
5,O=C(Nc1cccc(-c2nn3ncccc3c2-c2ccnc(Nc3ccccc3)n2)c1)c1c(F)cccc1F [GSK198271],98.4%
6,CCS(=O)(=O)c1ccc(OC)c(Nc2nccc(-c3c(-c4cccc(NC(=O)c5c(F)cccc5F)c4)nn4ncccc34)n2)c1 [GSK326180],90%
7,C[C@@H](Oc1cc(-n2cnc3cc(-c4ccnc(NCCS(C)(=O)=O)c4)ccc32)sc1C(N)=O)c1ccccc1Cl [GSK907232],63%
8,Oc1cc(Nc2ccnc3cc(I)ccc23)ccc1F [GW552771],44%
9,Nc1ncc(-c2ccc3nccc(-c4ccncc4)c3c2)cc1S(=O)(=O)N1CCOCC1 [GSK1627798],22%
10,Cl.Cl.NCC(C(=O)Nc1cc(Br)c(-c2ccnc3[nH]ccc23)s1)c1ccccc1 (stereo not shown) [GSK1269851],16%
11,COc1ccc(Nc2nccc(N3CCC(NC(=O)Nc4cccc(OC)c4)C3)n2)cc1 (stereo not shown) [GSK1379742],36%
12,Cc1cccc(NC(=O)Nc2ccc(Oc3ncnc4ccn(C)c34)cc2)c1,99.3%
13,O=C(Nc1ccccc1F)NC1CCN(c2ccnc(Nc3ccc(F)cc3)n2)CC1 [GSK1379800],29%
14,COc1cccc(C2=C(Nc3ccc(Cl)c(C(=O)O)c3)C(=O)NC2=O)c1 [SB-390769],25%
15,O=c1[nH]cc(-c2ccc(N3CCOCC3)cc2)c2sc(-c3cn[nH]c3)cc12 [GSK2276055],0%
16,COc1ccc(Nc2nccc(NCCNC(=O)c3cc4ccccc4s3)n2)cc1 [GSK1379896],19%
17,O=C(Nc1cccc(-c2nn3ccccc3c2-c2ccnc(Nc3cccc(C(F)(F)F)c3)n2)c1)c1c(F)cccc1F [GSK292658],78%
18,COc1cccc(-c2ccc3c(NC(=O)C4CC4)n[nH]c3n2)c1 [SB-710903],8%
19,Cc1cccc(Nc2nc(N[C@H]3CCNC3)ncc2C(N)=O)c1.Cl [GSK2197149],24%

row,SMILES,%Inh
1,Fc1ccc(-c2ncn(C3CCNCC3)c2-c2ccnc(Oc3ccc(-c4ccccc4)cc3)n2)cc1 [SB-245391],13%
2,O=C(NC1CCN(c2ccnc(Nc3ccc(F)cc3)n2)C1)c1cc2ccccc2s1 (stereo not shown) [GSK1379716],20%
3,COc1cccc(C(=O)Nc2cccc(Oc3ccc4nc(NC(=O)C5CC5)cn4n3)c2)c1,99.9%
4,Cl.NC(=O)c1cccc(Nc2nccc(Nc3ccc(Oc4c(Cl)cccc4Cl)c(Cl)c3)n2)c1 [GW659009],0%
5,O=C(Nc1n[nH]c2cc(-c3ccoc3)ccc12)C1CC1 [SB-738481],27%
6,Cl.c1ccc(-c2ccc3c(Nc4ccc5[nH]ccc5c4)ccnc3c2)nc1 [GW440138],98.1%
7,COc1ccc(-c2coc3ccc(-c4nnc(SCc5ccc(OC)c(C(F)(F)F)c5)o4)cc23)cc1,0%
8,COc1cc2c(cc1OCCN1CCNCC1)ncc1c3ccc(C#N)cc3[nH]c21,6%
9,CN(c1ccc(NC(=O)Nc2cc(C(F)(F)F)ccc2F)cc1)c1ccnc(Nc2ccc(S(N)(=O)=O)cc2)n1 [GW809893],98.3%
10,Cn1cc(-c2ccc3c(c2)CCN3C(=O)Cc2cccc(F)c2)c2c(N)ncnc21 [GSK2603358],63%
11,CN(C)Cc1ccc(-c2ccc3c(Nc4ccc(Oc5ccccn5)cc4)ccnc3c2)o1 [GW567148],32%
12,c1ccc(-c2n[nH]cc2Nc2ccnc3ccccc23)nc1 [GW694077],26%
13,COc1ccc(CNC(=O)NC2CCN(c3ccnc(Nc4ccc(F)cc4)n3)CC2)cc1 [GSK1379788],16%
14,COc1cc(Nc2nccc(-c3c(-c4cccc(NC(=O)c5c(F)cccc5F)c4)nn4ncccc34)n2)cc(OC)c1OC [GSK327238],99.2%
15,CCCCc1nn2ncccc2c1-c1ccnc(Nc2ccc(N3CCN(C)CC3)cc2)n1 [GW684941],98%
16,CC(C)c1nc(-c2cccc(NS(=O)(=O)c3c(F)cccc3F)c2F)c(-c2ccnc(Nc3ccc(N4CCOCC4)nc3)n2)s1 [GSK2008607],98.6%
17,NCCCC(NC(=O)c1cc(Br)c(-c2ccnc3[nH]ccc23)s1)c1ccccc1.O=C(O)C(F)(F)F.O=C(O)C(F)(F)F (stereo not shown) [GSK1287544],60%
18,CN(C)S(=O)(=O)c1cc(-c2ccc3nccc(-c4cccc(S(N)(=O)=O)c4)c3c2)cnc1N [GSK1669921],25%
